# Compounds with a hit are over-represented: about 11% of the library has one in this group of screens.
# USP28 block: inhibitors of human USP28 deubiquitinase. Ubiquitin carboxyl-terminal hydrolase 28 (Homo sapiens), Q96RU2. purified USP28, Ub-rhodamine cleavage fluorescence, 30 min. inhibition, % at 25 µM. hit rate 3% among 47,000. AID 1645857, 2021
# USP30 block: inhibitors of human USP30 deubiquitinase | Ubiquitin carboxyl-terminal hydrolase 30 (Homo sapiens), Q70CQ3 | purified USP30, Ub-rhodamine cleavage fluorescence | inhibition, % at 25 µM | hit rate 5.3% among 47,000 | AID 1645860, 2021
# Target sequence (Q70CQ3 whole entry, looked up): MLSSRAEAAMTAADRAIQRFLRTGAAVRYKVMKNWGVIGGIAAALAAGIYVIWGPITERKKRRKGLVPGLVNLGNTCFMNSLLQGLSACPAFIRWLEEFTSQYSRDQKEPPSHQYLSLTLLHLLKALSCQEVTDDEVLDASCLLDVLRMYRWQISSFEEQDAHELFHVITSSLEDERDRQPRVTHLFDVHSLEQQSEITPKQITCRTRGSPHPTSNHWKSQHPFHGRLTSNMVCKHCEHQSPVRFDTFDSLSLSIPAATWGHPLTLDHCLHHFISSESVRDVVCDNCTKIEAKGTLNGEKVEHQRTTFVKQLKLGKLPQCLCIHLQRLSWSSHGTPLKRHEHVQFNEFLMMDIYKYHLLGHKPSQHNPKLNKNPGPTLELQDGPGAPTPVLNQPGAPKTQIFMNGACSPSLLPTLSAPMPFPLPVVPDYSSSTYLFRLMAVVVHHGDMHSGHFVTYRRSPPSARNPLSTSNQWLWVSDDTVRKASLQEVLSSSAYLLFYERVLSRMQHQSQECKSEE
# USP17 block: inhibitors of human USP17 deubiquitinase | Ubiquitin carboxyl-terminal hydrolase 17-like protein 5 (Homo sapiens), A8MUK1 | purified USP17, Ub-rhodamine cleavage fluorescence, 3 h | inhibition, % at 50 µM | hit rate 6.5% among 47,000
# Hits are given with their value; 0 = inactive; - = no result given. No stated cut-off is given here; in the data, active means inhibition above about 30%; inactive means the rest.
SMILES,USP28 block,USP30 block,USP17 block
Cc1cccc(C(=O)Nc2ccc3c(c2)nc(CCN2CCCCC2)n3C)c1,0,0,0
Cc1ccc(Cn2c(=O)c3ccccc3n3c(CCC(=O)N4CCN(c5ccccn5)CC4)nnc23)cc1,0,55.0,43.2
c1cc2c(cc1-c1nnc(C3(c4ccc5c(c4)OCO5)CCOCC3)o1)OCCO2,0,33,0
CN(C(=O)c1noc2c1CCc1sccc1-2)c1ccccc1F,0,0,0
Cn1cccc1C(=O)Nc1cnn(-c2ncc(N3CCCCC3)cn2)c1,0,0,0
COc1ccc(-c2cc(=O)c3cc(OC(=O)C4CCCCC4)ccc3o2)cc1,0,0,0
CC1=NOC(CNC(=O)Nc2ccccc2F)C1 (centres undefined),0,0,-
Cc1ccc(NC(=O)Cn2cccc2-c2nnc(C3CC3)o2)cc1C,0,0,0
Cc1cc(NC(=O)c2ccc(C(F)(F)F)cc2)no1,0,40,0
Cc1ccc(Cc2nc(-c3ccc(-n4ccnc4)nc3)no2)cc1,0,0,0
Cc1cc2cc(O)cc(O)c2c(=O)o1,0,0,0
CS(=O)(=O)c1ccccc1CN1CCC(N(Cc2ccco2)C(=O)c2cccnc2)CC1,0,0,0
COc1cccc(-n2ccc(=O)c(-c3nc(-c4ccccc4Cl)no3)n2)c1,41,66,-
CCc1ccc(N2C(=O)c3ccccc3C2C(=O)NCc2ccccc2OC)cc1 (centres undefined),0,63,68
c1cncc(CN2CCC[C@H]2c2nc(-c3ccc(N4CCOCC4)nc3)no2)c1,0,0,0
COc1ccc(C(=O)NCC(c2ccsc2)N2CCN(C)CC2)cc1 (centres undefined),0,0,0
COCCCNc1nc(Nc2cccc(C)c2)c2cnn(C)c2n1,0,0,0
COc1ccc(OCC(=O)NCC(c2ccccc2Cl)N2CCCC2)cc1 (centres undefined),0,0,0
Cc1ccc(N(CC(=O)NC2CCCC2)S(=O)(=O)N(C)C)cc1,-,-,0
CN(C)CCNC(=O)c1cccc(C2CCCN(C(=O)Nc3ccccc3)C2)c1 (centres undefined),0,0,0
CCOC(=O)C1(Cc2cc(-c3ccc(F)cc3)no2)CCCN(Cc2cnc(C)n2C)C1 (centres undefined),0,36,0
O=C(NCc1ccc(F)cc1)C1CCCN(C(=O)c2cc(-c3cccnc3)n[nH]2)C1 (centres undefined),0,0,0
O=C(Nc1ccc(F)cc1)c1cn(-c2ccccc2)nc1-c1cc2ccccc2oc1=O,0,0,0
Cc1nn(-c2cc(N3CCOCC3)ncn2)c(C)c1CCC(=O)Nc1ccc(C(C)C)cc1,0,0,65
CCCn1c(-c2ccccc2)nc2nc3ccccc3nc21,0,0,0
SMILES,USP28 block,USP30 block,USP17 block
COc1ccccc1Cc1nc(-c2cn(-c3cccc(F)c3)nn2)no1,0,34,0
O=S(=O)(Cc1ccccc1)N1CCc2nc[nH]c2C1,0,0,0
Cc1ccc(F)cc1NC(=O)CCc1nc(CSc2nc3ccccc3o2)no1,0,0,0
CCN1CCN(C(=O)c2cc3occc3c(Nc3ccc(OC)cc3)n2)CC1,0,0,0
COc1cccc(C(=O)Nc2nccn(-c3ccc4c(c3)CCC4)c2=O)c1,0,0,0
O=C(Nc1ccccc1)N1CCCn2c(nc3ccccc32)C1,0,0,0
CC(C)(C)N=C1Nc2ncccc2NC12CCCN(C(=O)c1ccccc1)C2 (centres undefined),0,0,0
COC(=O)c1ccc(NC(=O)CSc2nnc(-c3ccc(O)cc3)n2Cc2ccco2)cc1,0,84,0
Nc1nc(-c2ccccc2)nc2nc(C3CCCNC3)ccc12 (centres undefined),0,0,0
COc1ccc(-c2nc(-c3nnn(Cc4ccc(F)cc4)c3C)no2)c(OC)c1,40,66,34
Fc1ccc(CNc2cc(-n3ccnc3)ncn2)c(F)c1,0,0,0
CCOc1cc(N2CCOCC2)c(OCC)cc1NC(=O)c1cc2c(s1)CCC2,0,0,36
COc1ccc(Cn2c(=O)[nH]c3cc(C(=O)N4CCC(Cc5ccccc5)CC4)ccc3c2=O)cc1,0,37,0
CN(C)[C@@H]1[C@@H](O)[C@H](Oc2ccccc2)C[C@H]1NC(=O)C1CCOCC1,0,0,0
Cc1cccc(S(=O)(=O)Nc2ccc(-c3nc4ccc(C)cc4s3)cc2)c1,0,0,0
COc1cc2c(=O)c(C(=O)c3ccc(F)cc3)cn(CC(=O)Nc3ccc(F)cc3)c2cc1OC,0,0,33
CCc1ccc(NC(=O)COc2ccc(-c3nc(CC)no3)cc2)cc1,0,0,0
OC(c1cccc(CN2CCCC2)c1)c1ncc(-c2cccc3ccccc23)[nH]1 (centres undefined),0,0,0
O=C(Nc1nc2c(s1)CN(C(=O)C1CC=CCC1)CC2)C1CCCO1 (centres undefined),0,0,0
COc1ccc(CC(=O)Nc2cccc(-c3nc4ncccc4o3)c2)cc1OC,55,0,0
COc1ccc(CNc2ncc(C(=O)NCc3ccccc3)c(C)n2)cc1,0,0,0
COc1ccc(NC(=O)Cn2cc(C(=O)c3ccccc3)c(=O)c3cc4c(cc32)OCCO4)cc1OC,0,0,0
COc1cc(O)c2c(=O)cc(C)oc2c1CC=C(C)C,0,31,38
CC(=O)C1=C(C)Nc2nc3ccccc3n2C1c1ccc(O)cc1 (centres undefined),0,0,34.5
CCCCN1C(=O)c2ccc(-c3ccco3)n2CC1(C)C(=O)NC1CCCC1 (centres undefined),0,0,0
SMILES,USP28 block,USP30 block,USP17 block
CS(=O)(=O)N(Cc1nc(-c2ccccc2)no1)Cc1c(F)cccc1Cl,0,0,-
Fc1cccc(-n2cc(-c3noc(-c4cccnc4)n3)nn2)c1,0,61,54
COc1ccc(N2CCCS2(=O)=O)cc1NC(=O)Cc1ccc(F)cc1,0,0,0
Cc1ccnc(NC(=O)c2ccn(COc3ccc(Cl)cc3)n2)c1,0,72,47
COc1ccc(NC(=O)Cn2c(=O)n(CCC(=O)N3CCc4ccccc4C3)c(=O)c3ccccc32)cc1Cl,0,0,-
O=C1CCCN1c1ccc(Cn2cc(-c3nc(-c4cnccn4)no3)ccc2=O)cc1,0,0,0
COc1ccccc1CNC(=O)c1noc2c1CCc1sccc1-2,0,30,0
O=C(CCCCn1c(=O)[nH]c2ccccc2c1=O)N1CCN(C2CCCCC2)CC1,0,0,0
O=C(Nc1ncn[nH]1)c1cc(-c2ccncc2)nc2ccccc12,-,-,0
COc1ccc(C2CC(=O)N(CC(=O)Nc3ccc(NC(C)=O)cc3)c3ccccc3S2)cc1OC (centres undefined),-,-,37
Cc1cccc(C(=O)Nc2noc3nc(C)ccc23)c1,-,-,36
O=C(N1CCOCC1)N1CCn2c(nnc2C2CCNCC2)C1,0,0,0
Cc1nc(CCNC(=O)C(C)Oc2cccc(C)c2C)cs1 (centres undefined),0,0,0
O=C(COc1ccc(F)cc1Cl)NCCCn1ccc2ccccc21,0,0,0
COc1ccc(C(=O)N2CCC3(CC2)CO[C@@H]([C@@]2(C)CC[C@H](O)C(C)(C)O2)C3)cc1F,0,0,0
Cc1ccc(S(=O)(=O)Nc2cc(C(F)(F)F)ccc2Oc2ccc(C)c3c2CCC3)cc1,0,0,0

# Bioassay records from PubChem.
